# Measured values taken from the supplement of paper PMC7366291.
# Counter-ions that a name gives are not always drawn. ± gives the standard deviation or the standard deviation of the averaged measurements.
# What was measured:
# Settings in all cases: 25 µM; exposure: 24-48 hpf
# [1] = tested on: Danio rerio Tg(wt1b:EGFP) embryo, pronephros; assay: glomerular separation, fold change vs DMSO control; higher = glomeruli further apart (abnormal)
# Summary of the method: (§1)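 Distances and angles describing the pronephros were computed by a Fiji macro from 16 reference points set manually on maximum projections of dorsal images. These images came from dechorionated Tg(wt1b:EGFP) zebrafish embryos held in agarose-filled 96-well plates after exposure to 25 μM compound in 0.5% DMSO, in HEPES-buffered E3 with 0.003% PTU, from 24 to 48 hpf at 28.5°C. Any value more than 2 SD from the feature mean was excluded. Features are stated as fold change relative to the mean of same-day DMSO-treated embryos.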
# [2] = tested on: Danio rerio Tg(wt1b:EGFP) embryo, pronephros; assay: glomerular width (mean of left and right), fold change vs DMSO control; higher = wider glomerulus
# Summary of the method: as §1
# [3] = tested on: Danio rerio Tg(wt1b:EGFP) embryo, pronephros; assay: fraction of imaged embryos annotated as normal kidney; higher = less nephrotoxic; extreme values may be limits of the assay
# Summary of the method: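 From 24 to 48 hpf at 28.5°C, dechorionated Tg(wt1b:EGFP) zebrafish embryos in 12-well plates were kept in 5 mM HEPES-buffered E3 with 0.003% PTU, 0.5% DMSO and 25 μM compound. Pronephroi were imaged by widefield fluorescence at 470 nm and judged by eye from maximum projections. Reported is the proportion of embryos per treatment in the normal-kidney category.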
# [4] = tested on: Danio rerio Tg(wt1b:EGFP) embryo, pronephros; assay: pronephric angle neck segment to proximal convoluted tubule (mean of left and right), fold change vs DMSO control; higher = larger pronephric angle
# Summary of the method: as §1
SMILES,glomerular separation [1],glomerular width [2],fraction of imaged embryos annotated as normal kidney [3],pronephric angle neck segment [4]
NCCCC(O)(P(=O)(O)O)P(=O)(O)O [Alendronate sodium],0.796 ± 0.25,0.984 ± 0.03,0.833,1 ± 0.041
CCC(C)(CN(C)C)OC(=O)c1ccccc1 (stereo unspecified) [Amyleine hydrochloride],1.1 ± 0.77,1.04 ± 0.028,0.833,0.9967 ± 0.0077
C#CCN[C@@H]1CCc2ccccc21 [Rasagiline],1.13 ± 0.38,0.994 ± 0.012,0.667,0.972 ± 0.021
O=C1CC[C@@H](C(=O)N2CSC[C@H]2C(=O)O)N1 [Pidotimod],1.03 ± 0.42,1.05 ± 0.025,0.917,1.003 ± 0.0016
Clc1ccc(Nc2nnc(Cc3ccncc3)c3ccccc23)cc1 [Vatalanib],1.37 ± 0.99,0.886 ± 0.039,0.833,1.02 ± 0.046
O=C(O)CCNC(=O)c1ccc(/N=N/c2ccc(O)c(C(=O)O)c2)cc1 [Balsalazide Sodium],0.832 ± 0.29,1.03 ± 0.012,0.833,1.08 ± 0.012
CN1CCC(=C2c3ccccc3C=Cc3ccccc32)CC1 [Cyproheptadine hydrochloride],1.28 ± 0.31,0.94 ± 0.06,0.667,1.2 ± 0.081
NCC[C@H](O)C(=O)N[C@@H]1C[C@H](N)[C@@H](O[C@H]2O[C@H](CN)[C@@H](O)[C@H](O)[C@H]2O)[C@H](O)[C@H]1O[C@H]1O[C@H](CO)[C@@H](O)[C@H](N)[C@H]1O [Amikacin hydrate],1.13 ± 0.48,1.02 ± 0.028,0.667,1.04 ± 0.02
O=C(O)c1cccnc1 [Niacin],0.706 ± 0.25,1.04 ± 0.063,0.917,0.992 ± 0.032
O=C1CC2(CCCC2)CC(=O)N1CCCCN1CCN(c2ncccn2)CC1 [Buspirone hydrochloride],0.901 ± 0.35,1.02 ± 0.022,0.75,1.01 ± 0.034
CC(C)(O)c1ccccc1CC[C@@H](SCC1(CC(=O)O)CC1)c1cccc(/C=C/c2ccc3ccc(Cl)cc3n2)c1 [Montelukast],0.861 ± 0.26,0.925 ± 0.047,0.833,1.04 ± 0.026
CNC(=C[N+](=O)[O-])NCCSCc1ccc(CN(C)C)o1 [Ranitidine hydrochloride],0.923 ± 0.34,0.941 ± 0.074,0.667,1.1 ± 0.051
CCCSc1ccc2[nH]c(NC(=O)OC)nc2c1 [Albendazole],3.72 ± 1.5,0.591 ± 0.025,0,1.97 ± 0.07
CN1CCN(C2=Nc3cc(Cl)ccc3Nc3ccccc32)CC1 [Clozapine],0.792 ± 0.2,1.05 ± 0.011,1,0.975 ± 0.058
COC(=O)[C@@H]1[C@H]2C[C@H]3c4[nH]c5ccccc5c4CCN3C[C@@H]2CC[C@@H]1O [Yohimbine hydrochloride],1.24 ± 0.41,1.08 ± 0.069,0.727,0.985 ± 0.082
CCOC(=O)[C@H](CCc1ccccc1)N[C@@H](C)C(=O)N1[C@H](C(=O)O)C[C@@H]2CCC[C@@H]21 [Ramipril],0.977 ± 0.26,0.8501 ± 0.0032,1,1.037 ± 0.0046
CC(=C(CCO)SSCC1CCCO1)N(C=O)Cc1cnc(C)nc1N (stereo in doubt) [Fursultiamine Hydrochloride],1.06 ± 0.24,0.996 ± 0.027,0.833,1.005 ± 0.0057
CNCCc1ccccn1 [Betahistine mesylate],0.815 ± 0.39,1.06 ± 0.034,0.833,0.9697 ± 0.0079
Cc1cn([C@H]2C=C[C@@H](CO)O2)c(=O)[nH]c1=O [Stavudine],0.929 ± 0.3,0.874 ± 0.0014,1,0.9729 ± 0.00098
Clc1ccccc1CN1CCc2sccc2C1 [Ticlopidine hydrochloride],1.13 ± 0.49,1.09 ± 0.048,0.833,1.008 ± 0.0084
Cc1ccc(-c2ncc(Cl)cc2-c2ccc(S(C)(=O)=O)cc2)cn1 [Etoricoxib],0.967 ± 0.19,1.023 ± 0.0032,0.833,1.04 ± 0.042
CN(CCOc1ccc(NS(C)(=O)=O)cc1)CCc1ccc(NS(C)(=O)=O)cc1 [Dofetilide],1.35 ± 0.35,0.982 ± 0.025,0.583,1.01 ± 0.07
CC[N+](C)(CC)CCOC(=O)C1c2ccccc2Oc2ccccc21 [Methantheline bromide],0.979 ± 0.45,0.996 ± 0.029,0.917,1.045 ± 0.0066
CCCCN(CCCC)CCCOC(=O)c1ccc(N)cc1 [Butacaine],0.928 ± 0.47,0.939 ± 0.05,0.917,0.9912 ± 0.0092
CCCN(CCC)CCc1cccc2c1CC(=O)N2 [Ropinirole hydrochloride],1.34 ± 0.63,0.908 ± 0.044,0.75,0.991 ± 0.037
CC[C@H]1OC(=O)[C@H](C)[C@@H](O[C@H]2C[C@@](C)(OC)[C@@H](O)[C@H](C)O2)[C@H](C)[C@@H](O[C@@H]2O[C@H](C)C[C@H](N(C)C)[C@H]2O)[C@](C)(O)C[C@@H](C)C(=O)[C@H](C)[C@@H](O)[C@]1(C)O [Erythromycin],1.19 ± 0.74,1.042 ± 0.0044,0.818,0.9494 ± 0.0015
NS(=O)(=O)c1cc(Cl)c(Cl)c(S(N)(=O)=O)c1 [Dichlorphenamide],0.91 ± 0.4,1.15 ± 0.06,0.727,0.941 ± 0.041
CN1Cc2c(N)cccc2C(c2ccccc2)C1 (stereo unspecified) [Nomifensine maleate],0.973 ± 0.34,1.04 ± 0.051,1,1.01 ± 0.065
OCCN1CCN(CCCN2c3ccccc3Sc3ccc(C(F)(F)F)cc32)CC1 [Fluphenazine dihydrochloride],1.03 ± 0.53,1.07 ± 0.02,0.833,0.932 ± 0.013
